From PubChem BioAssay AID1220 (Sanford-Burnham Center for Chemical Genomics, 2008)
Hit rate of the full screen: of about 190,000 compounds, about 1,300 (0.68%) were called active. Cut-off read from the data, not from the text of the source: active = inhibition above about 50%; inactive = the rest. This excerpt belongs to a sample that is enriched for actives.

target: Mannose-6-phosphate isomerase (Homo sapiens) (UniProt P34949); test: MPI inhibition at elevated mannose 6-phosphate – biochemical, fluorescence intensity, high mannose 6-phosphate, primary screen (AID 1220); conditions: recombinant PMI enzyme, coupled fluorescence intensity; at 20 µM; active compounds read high
Sequence (P34949 whole entry, looked up): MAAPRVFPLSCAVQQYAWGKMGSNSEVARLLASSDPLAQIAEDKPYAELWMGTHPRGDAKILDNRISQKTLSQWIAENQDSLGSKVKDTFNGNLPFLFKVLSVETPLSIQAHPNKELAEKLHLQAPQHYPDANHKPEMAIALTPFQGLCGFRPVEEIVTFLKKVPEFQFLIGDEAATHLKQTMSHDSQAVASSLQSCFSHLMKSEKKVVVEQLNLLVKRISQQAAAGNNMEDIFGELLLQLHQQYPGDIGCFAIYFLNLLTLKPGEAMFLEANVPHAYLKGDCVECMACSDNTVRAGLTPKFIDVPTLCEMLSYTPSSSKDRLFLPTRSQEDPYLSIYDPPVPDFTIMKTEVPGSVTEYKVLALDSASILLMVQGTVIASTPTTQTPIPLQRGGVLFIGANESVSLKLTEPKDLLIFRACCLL

inhibition, active:
CCN(C(=O)COc1cccc2cccnc12)C1CCS(=O)(=O)C1 (configuration not stated) 63.2%
Nc1ccc2cn[nH]c2c1 53.1%
CCOc1cc(N2CCOCC2)c(OCC)cc1NS(=O)(=O)c1ccc(Cl)s1 54.3%
Cc1cc(C(=O)COc2cccnc2[N+](=O)[O-])c(C)n1-c1ccccc1 53.3%
COc1cc(/C=C2/C(C)=C(C#N)c3nc(N)c(C#N)c(C)c32)ccc1OCC(=O)O 50.9%
COc1cc(N2CCCC2)c(OC)cc1C=O 53.6%
COCCNC(=O)c1ccc2c(c1)NC(=O)CS2 53.7%
COc1ccc2[nH]c(=O)c(CNc3cccc(C)c3)cc2c1 55.1%
C=CCOc1c(Cl)cc(CNc2ccc(N(C)C)cc2)cc1OC 54%
CCOC(=O)N1CCN(c2cc(N(C)CCO)c([N+](=O)[O-])c3nonc23)CC1 55.5%
C=CCc1cccc(/C=N/NC(=O)CNc2cccc3ccccc23)c1O 55.2%
COc1ccc2c(c1)CC/C(=C\C=C\c1ccccc1OC)C2=O 53.3%
CC(C)(C)NC(=O)NC(=O)CN1CCN(c2ccc(O)cc2)CC1 62.6%
Cc1c(C(=O)Oc2cccc3cccnc23)oc2ccccc12 50%
O=C1c2ccccc2C(Nc2ccc3c(c2)OCO3)N1Cc1ccco1 (configuration not stated) 57.7%
CC1N(C)c2cccc3cccc(c23)N1C 62.9%
CC1=CC(C)(C)Nc2cc(C)c(C)cc21 56.3%
NC(=O)C1=C[C@@H](c2ccc(Br)cc2)C[C@@H](OCCCCO)O1 66.1%

inhibition, inactive:
COc1ccc(CCN(C)CCCN2CC(c3ccccc3)CC2=O)cc1OC (configuration not stated) -9.7%
O=C(Cn1nc(-c2ccccc2)ccc1=O)Nc1cccc(NC(=O)c2ccccn2)c1 -11.7%
Fc1ccc2nc(C3CCN(Cc4nc(CC5CC5)no4)CC3)[nH]c2c1 -5.1%
COCCCNC(=S)Nc1ccccc1C 15.8%
CCCCNC(=O)CSc1nc2ccccc2c(=O)n1C1CCCC1 0.1%
Cc1cc(NCCCn2ccnc2)n2nc(-c3ccc(F)cc3)cc2n1 -14.3%
S=C(Nc1ccc2nc(-c3ccccn3)c(-c3ccccn3)nc2c1)N1CCOCC1 -7.8%
Cn1c(CSc2nc3ccccc3s2)nnc1SCC(=O)NCCCN1CCOCC1 -11.8%
Cc1onc(-c2ccccc2Cl)c1C(=O)N1CCOC12CCCCC2 -6.1%
COc1cccc(C2CC(=O)NC3=C2C(=O)CCC3)c1 (configuration not stated) -0.9%
CCOC(=O)C1(Cc2cccc(F)c2)CCN(C(=O)C2CCCO2)CC1 (configuration not stated) -13.3%
Cc1cc(C)nc(NS(=O)(=O)c2ccc(NC(=O)CN3C(=O)C4CC=CCC4C3=O)cc2)n1 (configuration not stated) -7.4%
O=C(CNc1cccc2ccccc12)N/N=C/c1ccc([N+](=O)[O-])cc1 18.1%
CCOC(=O)C(=O)Nc1ccc([N+](=O)[O-])cc1OC 16.8%
COc1cc(C(=O)Oc2cc(C)cc(C)c2)cc(OC)c1OC 9.6%
CN1CCC(=NOc2ccc([N+](=O)[O-])cc2)CC1 -6.9%
O=C(O)Cc1c(O)ccc2ccccc12 9.9%
c1ccc2c(CCNc3ncnc4nc[nH]c34)cccc2c1 10%
CCN(CC)CCCNC(=O)CSc1c2c(nc3cc(Cl)ccc13)CCCC2 -5.8%
Cc1nnc(N/N=C/c2ccc(-c3ccccc3F)o2)n1N 33.4%
CCN1CCc2c(C#N)c(N3CCCCC3)nc(NCc3ccccc3)c2C1 32.5%
Cc1ccc(Cl)cc1NC1=C/C(=N\S(=O)(=O)c2cccs2)c2ccccc2C1=O 16.4%
O=C(O)c1cc(NCc2c(F)cccc2Cl)ccc1N1CCOCC1 2.7%
COc1ccc(N2CCN(C(=O)COc3ccc4ccccc4c3)CC2)cc1 6.1%
COc1ccc2nc(N3CCC(C)CC3)c(C#N)cc2c1 -5.3%
CC1=NN(c2nc(-c3ccc(C)cc3)cs2)C(=O)C1N=Nc1ccc2ccccc2c1 (configuration not stated) 10.1%
CC(=O)C1=C(C)OC(N)=C(C#N)C1c1ccco1 (configuration not stated) 10.4%
COC(=O)C1=C2SC(C)C(=O)N2C(N)=C(C#N)C1c1cc(OC)c(OC)c(OC)c1 (configuration not stated) 24.2%
O=C(COC(=O)c1cccnc1)Nc1ccc2c(c1)OCO2 17.6%
CCn1c(C)c(C(C)=O)c(N2CCN(c3ccc(F)cc3)CC2)nc1=S -6.4%
C/C(=N/NC(=O)c1ccccc1)C(=O)O 33.7%
NC(N)=N/N=C/c1ccc(OCc2ccccc2)cc1 1.2%
O=C(Cc1c(O)c2ccccc2[nH]c1=O)NC1CCCCCC1 5.7%
Cc1c(C(=O)NCC2CCCO2)oc2ccc(S(=O)(=O)N3CCCCC3)cc12 (configuration not stated) -6.8%
O=C(Oc1cccc2c(O)cccc12)c1ccccc1 23.5%
O=C(Oc1c(CN2CCOCC2)cc(Cl)c2cccnc12)c1ccc(F)cc1 40.1%
CCOCCNC(=O)c1ccc2c3c(cccc13)CC2 -8.4%
COc1cc(C(F)(F)F)nc(-c2ccccn2)n1 4.9%
CCCC1CCC(=NNC(=O)OC(C)(C)C)CC1 (configuration not stated) 2.1%
Cc1cc(N/N=C/c2ccc(O)c(C)c2O)nc(-c2ccccc2O)n1 33.4%
Cc1c(Cl)cccc1NC(=O)CSc1nnc(CCNC(=O)OC(C)(C)C)o1 3.7%
CN1CCN(S(=O)(=O)c2ccc(NC(=O)c3csc4ccccc34)cc2)CC1 -13.4%
NC(=O)NC(=O)CC1S/C(=N/N=C/c2ccccc2)NC1=O (configuration not stated) -2%
CCN(CC)C(=O)Cn1cc(S(=O)(=O)CC(=O)Nc2ccc3c(c2)OCCO3)c2ccccc21 1.2%
Cc1ccn2cc(C(=O)Nc3ccc4c(c3)OCCO4)nc2c1 8.6%
CCN(c1ccccc1)S(=O)(=O)c1ccc2[nH]cc(C(=O)N3CCOCC3)c(=O)c2c1 8.3%
CCS(=O)(=O)c1ccc2oc(SCC(=O)Nc3ccc(OC)cc3OC)nc2c1 14.5%
CCOC(=O)c1ccccc1NC(=O)CSc1ccccc1 -10.2%
Clc1ncc(CSc2ccccc2)s1 -2.5%
c1ccc(CC2CNc3ccccc3CN2)cc1 (configuration not stated) -7%
Oc1ccc(/C=N/NC(=S)NCCN2CCOCC2)c(O)c1 -21.6%
COc1ccccc1N1CCN(c2cnccn2)CC1 5.8%
Cc1cc(C)n(-c2nc(NCc3cccnc3)c3c4c(sc3n2)COC(C)(C)C4)n1 6.9%
Cc1ccc(/C=C/C(=O)Nc2ccc(N(C)C)cc2)o1 27.9%
C=CCNC(=O)CN(c1ccccc1OCC)S(=O)(=O)c1ccc(C)cc1 9.1%
Cc1ccc2cc(CCNC(=O)c3ccc(C)c([N+](=O)[O-])c3)c(=O)[nH]c2c1 -17%
O=c1c2ccccc2nc(-c2ccccc2Cl)n1O -7.6%
COC(=O)c1ccc(N2CCOCC2)c(F)c1 -3.2%
O=C(Cc1c(F)cccc1Cl)N1CCOCC1 -13.4%
Cc1[nH]c2ccccc2c1/C=N/NC(=O)Nc1ccccc1 -7.2%
O=C(Oc1cccc(O)c1)C1CCCCC1 13%
O=C(C1CCCCC1)N1CCN(S(=O)(=O)c2ccc(Br)cc2)CC1 1.8%
COCCNS(=O)(=O)c1cc(OC)ccc1OC 8.6%
COc1cccc(NC(=O)NC2(C(F)(F)F)Oc3ccccc3O2)c1 48.7%
O=C(NCc1nc2ccccc2[nH]1)C1=C[C@H](c2ccccc2)C[C@H](OCc2ccc(CO)cc2)O1 11%
O=C(NCc1ccccn1)C(=O)NCC(c1ccco1)N1CCOCC1 (configuration not stated) -8.8%
CCCc1nc2c(=O)[nH]c3ccccc3c2o1 -0.9%
O=C(CSC1=NCCS1)Nc1cccc2ccccc12 2.9%
O=C(Cc1c(F)cccc1Cl)NC1=NCCS1 9.7%
COc1ccc(NC(=O)CSCc2ccc(C)cc2)cc1 1.9%
CCOC(=O)C(Cc1ccccc1)c1ccnc2nc(N)nn12 (configuration not stated) -9.3%
O=C(CSc1nnc(-c2cccs2)n1-c1ccccc1)NCC1CCCO1 (configuration not stated) 5.8%
C=CCn1c(O)c(C(CC)=NCCN2CCOCC2)c(=O)[nH]c1=O -15.4%
CCN(CC)C(=S)SSC(=S)N(CC)CC 0.3%
COc1ccc(C(=O)N/N=C(\C)CC(=O)N2CCN(C=O)CC2)cc1 -9.2%
CCNc1ccc(C(=O)OCC)cc1NC(=O)c1cccc(S(=O)(=O)N2CCOCC2)c1 8.8%
CC1(C)Oc2ccc3ccc(=O)oc3c2/C(=C/Nc2ccc(O)cc2)C1=O 14.8%
COc1ccc(-n2cc(CNCC3CCOCC3)c(-c3cccc(F)c3)n2)cc1 4.6%
CCOC(=O)c1c(C)[nH]c(C)c1-c1ccccc1OC 1.6%
